Measurements from PubChem BioAssay.
Active and inactive are the calls of the source.

How the values were obtained:
[1] = test system: Plasmodium falciparum Sir2 (PF13_0152, Sir2A); test: Plasmodium falciparum Sir2A binding compounds – biochemical, small-molecule microarray, 635 nm fluorescence, primary screen (AID 1098); conditions: fluorescence 635 nm, higher = more signal;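 also: score merges spot fluorescence intensity with its signal-to-noise ratio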
[2] = probe aDKK1 binding to arrayed compounds – biochemical, biotinylated probe, 635/667 nm fluorescence, primary screen (AID 1099); conditions: small-molecule microarray, higher = more signal;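 also: score merges 667nm spot fluorescence with signal to noise across triplicate slides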
[3] = probe aCHRDL2 binding to arrayed compounds – biochemical, biotinylated probe, 635/667 nm fluorescence, primary screen (AID 1100); conditions: small-molecule microarray, higher = more signal
[4] = change in splice reporter luminescence, either direction, cell-based, HEK293, spliceosome inhibition project, primary screen (AID 1101); conditions: HEK293 splicing luciferase reporter, 24 h, higher = more signal, called active from +8 up or from −8 down;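 also: HEK293 cells carrying a splicing-competent luciferase reporter gene; test concentration not given here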
[5] = biological target: Fibroblast growth factor 10 (Homo sapiens) (UniProt O15520); test: compounds binding fibroblast growth factor 10 – biochemical, small-molecule microarray, 635 nm fluorescence, primary screen (AID 1102); conditions: FGF10 binding, fluorescence 635 nm, higher = more signal
[6] = test system: glycogen synthase kinase-3 (GSK3A per assay name; protocol says GSK3B); test: compounds binding glycogen synthase kinase-3 – biochemical, small-molecule microarray, 635 nm fluorescence, GSK3A, primary screen (AID 1103); conditions: fluorescence 635 nm, higher = more signal; also: the record names both GSK3A and GSK3B
[7] = biological target: Epidermal growth factor receptor (Homo sapiens) (UniProt P00533); test: compounds binding epidermal growth factor receptor – biochemical, small-molecule microarray, 635 nm fluorescence, primary screen (AID 1104); conditions: EGFR binding, higher = more signal;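 also: score merges 667 nm emission intensity with spot signal to noise over triplicate slides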
[8] = biological target: Follistatin-related protein 3 (Homo sapiens) (UniProt O95633); test: compounds binding follistatin-related protein 3 – biochemical, small-molecule microarray, 635 nm fluorescence, primary screen (AID 1105); conditions: FSTL3 binding, higher = more signal;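 also: score merges emission near 667 nm and signal to noise per printed spot across three slides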
[9] = biological target: Dickkopf-related protein 1 (Homo sapiens) (UniProt O94907); test: small molecules binding DKK1 protein – biochemical, small-molecule microarray, 635 nm fluorescence scan, primary screen (AID 1106); conditions: higher = more signal;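 also: score merges emission near 667 nm with signal to noise over three replicate slides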
[10] = test system: Inhibin beta A chain (activin A); test: small molecules binding activin A – biochemical, small-molecule microarray, 635 nm fluorescence scan, primary screen (AID 1107); conditions: INHBA, higher = more signal;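 also: mouse activin A protein probed at 4.33 µg/mL on printed slides; score merges bound-protein fluorescence near 667 nm with spot signal-to-noise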
[11] = test system: Human papillomavirus type 1a protein E7 (residues 44-93); test: small molecules binding HPV E7 44-93 – biochemical, small-molecule microarray, residues 44-93, 635 nm fluorescence, primary screen (AID 1108); conditions: fluorescence 635 nm, higher = more signal;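 also: E7 fragment applied at 1 µg/mL in TBST for 1 h at 4 C; score combines spot fluorescence with its signal to noise ratio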
[12] = hepatitis C replication reporter changes, two-sided – Huh7 cells, luciferase reporter, HCV replication inhibitor project, primary screen (AID 1109); conditions: Huh7 HCV replicon luciferase reporter, 48 h; higher = more signal;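 also: huh7 hepatoma cells harbouring a luciferase neomycin HCV replicon reporter; luciferase luminescence as measure of HCV replicon replication; test concentration not given here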
[13] = biological target: Left-right determination factor 2 (Homo sapiens) (UniProt O00292); test: small molecules binding LEFTY2 protein – biochemical, small-molecule microarray, 635 nm fluorescence scan, primary screen (AID 1110); conditions: higher = more signal
[14] = biological target: Calmodulin-1 (Homo sapiens) (UniProt P0DP23); test: small molecules binding calmodulin-1 with EGTA – biochemical, small-molecule microarray, Cy5-labelled CALM1, profiling panel (AID 1111); conditions: Cy5-CALM1 binding fluorescence, higher = more signal;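 also: labelled calmodulin applied in Tris saline Tween buffer holding calcium plus EGTA and DTT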
[15] = biological target: Calmodulin-1 (Homo sapiens) (UniProt P0DP23); test: small molecules binding Ca-loaded calmodulin-1 – biochemical, small-molecule microarray, Cy5-labelled CALM1, plus calcium, artefact control for SMM control-protein annotation, profiling panel (AID 1112); conditions: Cy5-CALM1 binding fluorescence, higher = more signal;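 also: score merges spot fluorescence with signal to noise from triplicate slides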
[16] = probe aWnt5a binding to arrayed compounds – biochemical, biotinylated probe, 635/667 nm fluorescence, primary screen (AID 1113); conditions: small-molecule microarray, higher = more signal;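 also: score merges 667 nm fluorescence intensity with signal-to-noise per printed feature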
[17] = probe aShh binding to arrayed compounds – biochemical, biotinylated probe, 635/667 nm fluorescence, primary screen (AID 1114); conditions: small-molecule microarray, higher = more signal;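 also: probe is biotin-labelled aShh protein from a stem cell growth factor screen; measures binding of labelled protein to compounds printed on the slide; score merges feature fluorescence at 667 nm with signal-to-noise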
[18] = probe aNog binding to arrayed compounds – biochemical, biotinylated probe, 635/667 nm fluorescence, primary screen (AID 1115); conditions: small-molecule microarray, higher = more signal;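 also: probe is biotinylated aNog protein used at 0.15 µg/mL for 1 h at 4 C; z-score combines 667 nm fluorescence of each spot with its signal to noise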
[19] = biological target: Torsin-1A-interacting protein 1 (Homo sapiens) (UniProt Q5JTV8); test: compound microarray binding of lysate hLAP1 – cell lysate, small-molecule microarray, COS7 lysate, 635/667 nm fluorescence, primary screen (AID 1116); conditions: 635 nm fluorescence, higher = more signal
[20] = biological target: Alpha-bungarotoxin (Bungarus multicinctus) (UniProt P60615); test: compounds binding labelled alpha-BTX control protein – biochemical, small-molecule microarray, Alexa647 label, 635/667 nm fluorescence, artefact control for SMM control protein annotation, profiling panel (AID 1117); conditions: alpha-BTX-A647 binding fluorescence, higher = more signal
Alpha-bungarotoxin (Bungarus multicinctus), sequence (P60615 whole entry, looked up): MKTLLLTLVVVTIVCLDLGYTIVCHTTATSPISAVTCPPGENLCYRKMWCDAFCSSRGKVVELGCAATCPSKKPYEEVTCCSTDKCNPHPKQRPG

Torsin-1A-interacting protein 1 (Homo sapiens), sequence (Q5JTV8 whole entry, looked up): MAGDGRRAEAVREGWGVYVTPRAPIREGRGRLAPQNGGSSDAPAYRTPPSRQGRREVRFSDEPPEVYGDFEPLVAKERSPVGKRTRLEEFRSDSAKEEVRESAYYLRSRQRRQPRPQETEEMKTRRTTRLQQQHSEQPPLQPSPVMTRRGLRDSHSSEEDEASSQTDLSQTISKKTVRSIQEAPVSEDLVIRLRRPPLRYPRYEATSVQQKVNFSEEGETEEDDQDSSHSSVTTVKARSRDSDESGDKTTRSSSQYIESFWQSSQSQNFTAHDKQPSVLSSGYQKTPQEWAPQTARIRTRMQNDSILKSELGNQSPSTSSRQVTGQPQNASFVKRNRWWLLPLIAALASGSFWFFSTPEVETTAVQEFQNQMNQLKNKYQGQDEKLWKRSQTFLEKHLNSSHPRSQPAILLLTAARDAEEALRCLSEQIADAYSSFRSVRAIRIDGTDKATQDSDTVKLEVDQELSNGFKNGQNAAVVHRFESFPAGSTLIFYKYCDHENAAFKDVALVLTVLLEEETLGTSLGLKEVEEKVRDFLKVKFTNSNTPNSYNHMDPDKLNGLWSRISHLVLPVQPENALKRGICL
Fibroblast growth factor 10 (Homo sapiens), sequence (O15520 whole entry, looked up): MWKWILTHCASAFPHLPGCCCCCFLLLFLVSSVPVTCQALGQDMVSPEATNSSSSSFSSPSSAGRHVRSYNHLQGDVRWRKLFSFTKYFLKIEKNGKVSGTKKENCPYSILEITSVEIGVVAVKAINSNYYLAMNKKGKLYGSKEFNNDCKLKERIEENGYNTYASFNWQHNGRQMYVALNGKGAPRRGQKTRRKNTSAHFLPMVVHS
Epidermal growth factor receptor (Homo sapiens), sequence (P00533 whole entry, looked up): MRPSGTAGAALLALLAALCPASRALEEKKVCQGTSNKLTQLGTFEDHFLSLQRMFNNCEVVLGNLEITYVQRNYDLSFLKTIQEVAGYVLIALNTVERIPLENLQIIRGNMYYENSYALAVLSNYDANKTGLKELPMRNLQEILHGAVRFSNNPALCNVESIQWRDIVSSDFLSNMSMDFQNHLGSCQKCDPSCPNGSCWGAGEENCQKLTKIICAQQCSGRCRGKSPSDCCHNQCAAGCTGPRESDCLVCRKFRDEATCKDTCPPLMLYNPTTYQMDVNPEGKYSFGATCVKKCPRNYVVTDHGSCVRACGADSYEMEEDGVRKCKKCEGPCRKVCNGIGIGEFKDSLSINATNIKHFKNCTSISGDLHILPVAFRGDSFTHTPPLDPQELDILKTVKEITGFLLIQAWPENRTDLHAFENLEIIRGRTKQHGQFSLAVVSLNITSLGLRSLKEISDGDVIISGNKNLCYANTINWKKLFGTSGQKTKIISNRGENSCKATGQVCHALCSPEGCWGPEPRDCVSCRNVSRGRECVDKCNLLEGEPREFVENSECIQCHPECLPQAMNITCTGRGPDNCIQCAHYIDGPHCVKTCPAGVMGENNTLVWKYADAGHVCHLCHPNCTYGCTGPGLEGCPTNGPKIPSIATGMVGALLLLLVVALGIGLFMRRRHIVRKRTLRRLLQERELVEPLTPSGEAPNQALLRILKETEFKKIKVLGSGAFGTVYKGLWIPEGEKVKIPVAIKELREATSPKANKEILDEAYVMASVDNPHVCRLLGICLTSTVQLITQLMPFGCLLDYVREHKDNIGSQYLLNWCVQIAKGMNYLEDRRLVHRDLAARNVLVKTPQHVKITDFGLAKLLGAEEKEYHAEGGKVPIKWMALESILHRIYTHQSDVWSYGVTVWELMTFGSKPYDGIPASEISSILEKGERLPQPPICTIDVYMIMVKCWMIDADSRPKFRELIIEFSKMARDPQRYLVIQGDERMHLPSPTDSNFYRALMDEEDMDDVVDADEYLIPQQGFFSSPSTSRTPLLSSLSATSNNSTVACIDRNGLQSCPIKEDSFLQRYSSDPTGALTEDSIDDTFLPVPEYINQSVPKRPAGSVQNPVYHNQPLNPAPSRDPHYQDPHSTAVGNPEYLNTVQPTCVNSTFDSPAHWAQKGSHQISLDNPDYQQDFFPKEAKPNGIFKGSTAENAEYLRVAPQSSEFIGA
Dickkopf-related protein 1 (Homo sapiens), sequence (O94907 whole entry, looked up): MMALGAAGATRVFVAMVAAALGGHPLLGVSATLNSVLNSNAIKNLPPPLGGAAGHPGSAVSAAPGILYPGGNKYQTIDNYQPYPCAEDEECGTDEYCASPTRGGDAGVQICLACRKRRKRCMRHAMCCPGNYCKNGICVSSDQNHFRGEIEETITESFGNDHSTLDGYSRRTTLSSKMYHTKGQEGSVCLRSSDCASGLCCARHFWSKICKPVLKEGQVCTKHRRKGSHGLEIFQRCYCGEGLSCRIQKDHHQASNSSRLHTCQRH
Follistatin-related protein 3 (Homo sapiens), sequence (O95633 whole entry, looked up): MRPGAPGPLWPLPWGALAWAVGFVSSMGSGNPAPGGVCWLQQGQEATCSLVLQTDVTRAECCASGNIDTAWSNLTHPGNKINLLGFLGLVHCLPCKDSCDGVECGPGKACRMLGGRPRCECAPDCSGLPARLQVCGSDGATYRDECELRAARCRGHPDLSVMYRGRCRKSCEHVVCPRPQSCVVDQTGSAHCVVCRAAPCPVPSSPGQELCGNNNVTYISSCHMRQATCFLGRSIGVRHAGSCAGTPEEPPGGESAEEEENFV
Left-right determination factor 2 (Homo sapiens), sequence (O00292 whole entry, looked up): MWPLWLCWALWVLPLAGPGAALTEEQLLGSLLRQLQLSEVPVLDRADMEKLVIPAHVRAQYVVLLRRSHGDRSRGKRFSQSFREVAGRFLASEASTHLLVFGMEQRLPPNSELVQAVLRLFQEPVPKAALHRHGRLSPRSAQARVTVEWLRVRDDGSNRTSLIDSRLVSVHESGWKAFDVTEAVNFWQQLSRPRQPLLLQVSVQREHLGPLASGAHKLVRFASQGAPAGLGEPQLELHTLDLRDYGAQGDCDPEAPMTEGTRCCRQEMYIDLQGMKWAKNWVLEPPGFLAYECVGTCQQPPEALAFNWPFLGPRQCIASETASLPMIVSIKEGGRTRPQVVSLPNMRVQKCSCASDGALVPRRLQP

| Compound | composite z-score [1] | composite z-score [2] | composite z-score [3] | z-score [4] | composite z-score [5] | composite z-score [6] | composite z-score [7] | composite z-score [8] | composite z-score [9] | composite z-score [10] | composite z-score [11] | z-score [12] | composite z-score [13] | composite z-score [14] | composite z-score [15] | composite z-score [16] | composite z-score [17] | composite z-score [18] | composite z-score [19] | composite z-score [20] |
| --- | --- | --- | --- | --- | --- | --- | --- | --- | --- | --- | --- | --- | --- | --- | --- | --- | --- | --- | --- | --- |
| O=C1C[C@@](C(=O)NCCN2CCOCC2)(c2ccc([N+](=O)[O-])cc2)[C@@H](c2ccc(CO)cc2I)N1C1CCCCC1 | 0.979 | -0.0973 | -0.0907 | -0.131 (inactive) | 0.76 | 1.15 | 0.593 | 0.926 | 0.397 | 0.454 | 1.18 | -2.66 | 0.369 | -0.413 | -0.173 | -0.0445 | 0.0611 | 0.079 | 0.646 | 1.43 |
| OCCCC1=CC(c2ccc(CN3CCCC3)cc2)N(Cc2sc3ccccc3c2Cl)CC1 (stereo not given) | 1.39 | 0.14 | 0.504 | -1.07 (inactive) | 1.03 | 1.3 | 0.62 | 0.854 | 0.771 | 1.41 | 1.32 | -4.17 | 0.758 | 0.325 | -0.585 | -0.113 | 0.0899 | 0.507 | -0.0337 | 0.827 |
| COc1ccc([Si](C)(C)[C@@H]2[C@@H](CC(=O)N3Cc4ccccc4C[C@H]3CO)O[C@]3(C(=O)N(C)c4ccccc43)[C@H]2C)cc1 | 1.22 | 0.405 | -0.174 | -1.42 (inactive) | 1.15 | 1.3 | 1.05 | 1.48 | 0.874 | 0.916 | 0.215 | -4.84 | 0.812 | 0.617 | -0.0353 | 0.0102 | 0.123 | -0.0692 | 0.907 | 0.794 |
| CC=CC(O)C1C=CC2C(=O)N(c3ccccc3)C(=O)C2N1Nc1ccccc1F (stereo not given) | 0.32 | 1.24 | 0.76 | 0.095 (inactive) | 0.169 | -0.352 | 0.114 | -0.0808 | 0.0324 | 1.21 | 0.286 | -0.536 | -0.0207 | 0.416 | 0.213 | 0.339 | 0.429 | 1.07 | 0.0757 | 0.437 |
| C=CCOC(=O)[C@H]1[C@@H]2C(=O)O[C@@H](c3ccccc3)[C@@H](c3ccccc3)N2[C@@H](c2ccc(OCCOC(=O)[C@H]3C[C@H]4C(=O)N[C@@H](CC(C)C)C(=O)N4[C@H]3c3cccc(OCCO)c3)cc2)[C@]12C(=O)Nc1ccc(I)cc12 | 1.36 | -0.122 | 0.18 | 0.642 (inactive) | 1.33 | 1.31 | 1.21 | 0.919 | 0.963 | 0.535 | 1.31 | -1.51 | 1.08 | 0.621 | 0.0537 | -0.168 | -0.0769 | -0.141 | -0.302 | 0.473 |
| CCOC(=O)C[C@H]1[C@H](OC(=O)Cc2ccc3c(c2)OCO3)[C@@H](NC(=O)Cc2ccc(OC)cc2)c2cc(OCCCO)ccc2N1C(=O)c1ccc2ccccc2n1 | 0.0382 | -0.189 | -0.265 | -0.95 (inactive) | 0.355 | 0.415 | 0.516 | -0.114 | 0.567 | 0.825 | 0.189 | -0.763 | 0.155 | -0.22 | -0.0545 | -0.0792 | 0.23 | -0.134 | 0.526 | 0.424 |
| CN1C(=O)C2C=CC(C(O)c3cccc(O)c3)N(Nc3ccccc3)C2C1=O (stereo not given) | 1.15 | 0.14 | 0.285 | 1.27 (inactive) | 0.517 | -0.236 | -0.288 | -0.0255 | -0.208 | 0.866 | -0.286 | 0.359 | 0.13 | -0.185 | -0.09 | 0.0597 | 1.72 | 0.582 | 0.203 | 0.041 |
| COCCOC(=O)N1C(=O)[C@@]2(c3cc(C#Cc4ccc(OC)cc4)ccc31)[C@H](c1ccc(O)cc1)N1[C@H](c3ccccc3)[C@H](c3ccccc3)OC(=O)[C@H]1[C@@H]2C(=O)N1CCCCCCC1 | 0.447 | 1.81 | 1.36 | 1.5 (inactive) | 0.506 | -0.151 | -0.191 | 0.859 | 0.423 | 1.31 | 0.699 | -0.48 | 0.187 | 1.54 | 0.946 | -0.151 | 0.199 | 1.48 | 2.14 | 0.63 |
| CCOC(=O)C1=CC[C@@H](c2ccccc2C(F)(F)F)N(S(=O)(=O)c2ccc(C)cc2)[C@H]1c1ccc(C#N)cc1 | 0.668 | 0.648 | 0.276 | -0.476 (inactive) | 0.719 | 1.2 | 0.593 | 0.772 | 0.35 | 0.307 | 0.325 | 0.65 | 0.327 | 1.63 | 0.697 | -0.0152 | -0.283 | -0.301 | 0.408 | 0.969 |
| [N-]=[N+]=NCc1ccccc1[C@@H]1OC(c2ccc(OCCCO)cc2)=N[C@]1(CCS(=O)(=O)c1ccccc1)C(=O)NCC(O)CO (stereo not given in full) | 1.46 | 0.76 | 1.03 | -1.33 (inactive) | 1.22 | -0.323 | -0.0077 | 0.6 | -0.227 | 0.736 | 0.711 | -1.2 | -0.275 | 2.14 | 0.701 | 0.0799 | 0.0062 | 0.975 | 4.4 | 2.17 |
| COCCOC(=O)N1C(=O)[C@@]2(c3cc(C#CC4=CCCCC4)ccc31)[C@H](c1ccc(OCCO)cc1)N1[C@H](c3ccccc3)[C@H](c3ccccc3)OC(=O)[C@H]1[C@@H]2C(=O)NC[C@H](O)c1ccccc1 | 1.44 | 0.677 | 0.696 | -0.228 (inactive) | 1.35 | 1.31 | 0.933 | 1.49 | 1.32 | 1.29 | 1.33 | -1.88 | 0.958 | 0.868 | 0.458 | -0.0297 | 0.107 | 0.802 | 1.06 | 1.19 |
| O=C(NCC(F)(F)F)[C@@H]1c2ccccc2C(=O)N(Cc2cc(F)cc(C(F)(F)F)c2)[C@H]1c1ccc(CO)cc1 | 0.251 | -0.0632 | 0.941 | 0.408 (inactive) | -0.788 | -0.587 | -1.12 | -1.29 | -1.39 | -0.53 | 0.463 | -0.661 | -1.53 | 0.152 | 0.712 | -0.096 | -0.0709 | -0.074 | -0.468 | -0.758 |
| COc1ccc(CCNC(=O)[C@@]2(Sc3ccc(C)cc3)CC(=O)N(C3Cc4ccccc4C3)[C@@H]2c2ccc(CO)cc2)cc1 | 0.672 | 0.167 | -0.0208 | -1.67 (inactive) | 1.78 | 1.27 | 0.494 | 1.51 | 2.06 | 1.23 | 1.42 | -3.04 | 1.25 | 1.07 | 0.616 | 0.0799 | 0.171 | 0.557 | 2.01 | 0.535 |
| C[N+](C)(C)CCCCCCNC(=O)[C@H]1C[C@H]2C(=O)N[C@@H](Cc3ccccc3)C(=O)N2[C@H]1c1ccc(O)cc1 | 1.27 | -0.265 | -0.534 | -0.0288 (inactive) | 0.98 | 0.637 | 0.192 | 0.894 | 0.834 | 0.445 | -0.306 | 0.975 | 1.09 | -0.667 | -0.973 | 0.0873 | -0.0146 | -0.175 | 0.302 | 0.966 |
| CC(C)(C)N1CC=CC23O[C@@H]4C=CCOC(=O)[C@@H]4[C@H]2C(=O)N(CCCCCCO)[C@@H]3C1=O (stereo not given in full) | 1.09 | -0.102 | 0.65 | 0.804 (inactive) | -1.59 | -0.708 | -1.04 | -1.34 | -1.34 | 0.294 | -1.38 | 0.397 | -0.84 | -0.243 | -0.123 | -0.206 | -0.291 | -0.357 | -0.252 | -0.348 |
| COCCOC(=O)N1C(=O)[C@@]2(c3cc(C#CCC(C(=O)OC)C(=O)OC)ccc31)[C@H](C(=O)N1CCc3cc(OC)c(OC)cc3C1)[C@H]1C(=O)O[C@H](c3ccccc3)[C@H](c3ccccc3)N1[C@@H]2c1ccc(OCCO)cc1 | 1.37 | 0.0202 | 0.0313 | 0.382 (inactive) | 1.24 | 1.31 | 0.936 | 1.3 | 0.943 | 0.541 | 1.39 | -0.45 | 0.608 | 0.756 | -0.551 | -0.006 | -0.1 | -0.103 | 0.0568 | 2.16 |
